About 840 (0.6%) of roughly 140,000 compounds were called active. This is one part of a sample in which actives are shown more often than they occur.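 How the source made its calls: active means viability gain under doxorubicin at or above a set limit, the compound median plus 3 SD (cut at about 4.7% in these data); inactive means the rest.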
Experiment: H69AR viability gain despite doxorubicin, primary screen, MRP-1 activator project, H69AR cells, CellTiter-Glo (AID 799);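 further: MRP-1 overexpressing cells given doxorubicin 25 µM after compound pretreatment; 18-22 h compound pretreatment then 72 h with doxorubicin before readout; 0% = doxorubicin-only wells and 100% = vehicle-treated cells without doxorubicin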
Conditions: viability rescue, at 10 µM, hits give high values
For O=C(Nc1ccccc1)c1ccc2c(c1)OCO2, the viability increase was -0.11% (inactive).
With COCc1c(C(=O)N/N=C/C2CC=CCC2)nnn1-c1nonc1N (centres undefined) the viability increase was -1.34% (inactive).
For CCN(CC)CCNCc1ccc(OCc2ccc(Cl)nc2)c(OC)c1, the viability increase was 1.21% (inactive).
With CC(C)CNC(=O)C(=O)Nc1ccc(N(C)C)cc1 the viability increase was 0% (inactive).
In the case of NC(=O)COc1ccc2c3c(c(=O)oc2c1)CCCCC3, the viability increase is reported as -0.34% (inactive).
In the case of N=c1n(CCc2ccccc2)c2ccccc2n1Cc1ccccc1F, the viability increase is reported as -4.33% (inactive).
For COc1ccc(C(=O)ON=C2c3ccccc3-c3ccccc32)cc1OC, the viability increase was -0.45% (inactive).
In the case of Cc1ccc(C(=O)C(=S)N2CCOCC2)cc1, the viability increase is reported as -2% (inactive).
For CC(C)(C)CC(C)(C)NCC(O)COCCOc1ccc(Br)cc1 (centres undefined), the viability increase was -4.69% (inactive).
In the case of CCCCCC(=O)Nc1ccc(S(=O)(=O)Nc2ccc(Cl)nn2)cc1, the viability increase is reported as 6.79% (active).
With COc1cc(C(=O)Nc2cc(C(F)(F)F)ccc2N2CCOCC2)ccc1O the viability increase was -4.55% (inactive).
In the case of O=C(O)c1cccc(N=NN2CCCCCC2)c1, the viability increase is reported as -1.92% (inactive).
In the case of CN1/C(=C\C(=O)c2oc3ccccc3c2N)C(C)(C)c2ccccc21, the viability increase is reported as 5.19% (active).
With COC(=O)c1ccc(C(=O)Nc2cc(Cl)ccc2Cl)cc1NC(=O)c1ccccc1C the viability increase was -3.01% (inactive).
With CC(C)(C)NC(=O)C(=O)NCc1ccncc1 the viability increase was -2.66% (inactive).
With COc1ccc(CC(=O)N2N=C(C)CC2(O)C(F)(F)F)cc1 (centres undefined) the viability increase was -0.45% (inactive).
With COc1ccc(N2CCN(Cc3cc(=O)oc4ccc5ccccc5c34)CC2)cc1 the viability increase was -1.38% (inactive).
With NC1=NC(=O)C(Cc2cccc(Cl)c2Cl)S1 (centres undefined) the viability increase was -0.15% (inactive).
In the case of COc1ccc(/C=C/C(=O)Nc2c(C)nn(C)c2C)cc1COc1ccc(Br)cc1, the viability increase is reported as 7.14% (active).
For CCc1nnc(NS(=O)(=O)c2ccc(NS(=O)(=O)c3ccccc3)cc2)s1, the viability increase was -0.5% (inactive).
With COc1ccccc1C(=O)Nc1ccc(OCc2nnc3c4ccccc4c(C)nn23)cc1 the viability increase was 0.29% (inactive).
With C/C(=N\NS(=O)(=O)c1ccc(Cl)cc1)c1ccc(NC(=O)c2ccco2)cc1 the viability increase was -2.49% (inactive).
With N#C/C(C(=O)N1CCOCC1)=C1/SC(Cc2ccc(F)cc2)C(=O)N1c1ccccc1 (centres undefined) the viability increase was -0.96% (inactive).
For O=C(NCc1ccco1)C1CCCN(S(=O)(=O)c2cnc[nH]2)C1 (centres undefined), the viability increase was -1.18% (inactive).
In the case of CCN(CC)c1ccc([N+](=O)[O-])cc1C(=O)O, the viability increase is reported as 0.59% (inactive).
For O=c1cc(CN2CCN(S(=O)(=O)/C=C/c3ccccc3)CC2)c2ccc(O)cc2o1, the viability increase was -2.59% (inactive).
For CCn1nc(C)c(NC(=O)/C=C/c2ccc(OC)c(COc3ccc(Br)cc3)c2)c1C, the viability increase was 3.69% (inactive).
In the case of Cc1nnc(-c2ccc(Oc3ccc(C)c(C)c3)c([N+](=O)[O-])c2)o1, the viability increase is reported as -1.23% (inactive).
In the case of Cc1ccc(C(=O)NC(C)c2ccccc2)cc1Br (centres undefined), the viability increase is reported as 2.53% (inactive).
With O=C(/C=C/c1ccccc1)Nc1nnc(SCC(=O)c2ccc3ccccc3c2)s1 the viability increase was -5.32% (inactive).
For Cc1cc(NS(=O)(=O)c2ccc(NC(=S)NC(=O)c3ccc(F)cc3Cl)cc2)no1, the viability increase was -2% (inactive).
For COc1cccc(/C=N/Nc2ncc(C(F)(F)F)cc2Cl)c1O, the viability increase was -4.98% (inactive).
For Cc1ccc(C(=O)/C=C/Nc2ccc(S(=O)(=O)Nc3onc(C)c3C)cc2)cc1, the viability increase was -1.44% (inactive).
With CCC(=O)Nc1ccc(C(=O)Nc2cccc(OC)c2)cc1 the viability increase was -2.62% (inactive).
In the case of CC(C)(C)c1ccc(C(=O)NCc2nnc(SCC(=O)N3CCCc4ccccc43)n2-c2ccccc2)cc1, the viability increase is reported as -0.43% (inactive).
In the case of Cn1nnc(NC(=O)CSc2ncn[nH]2)n1, the viability increase is reported as -0.73% (inactive).
For Cc1cc(NC(=O)CCC2COc3ccccc3O2)no1 (centres undefined), the viability increase was 0% (inactive).
In the case of COc1cccc(/C=N/NC(=O)c2[nH]nc3c2CCc2ccccc2-3)c1O, the viability increase is reported as -0.29% (inactive).
For COc1cc(Cl)c(C)cc1NC(=O)COC(=O)c1cc(SC)ccc1Cl, the viability increase was -0.15% (inactive).
For COc1ccc(C)cc1NC(=O)CSc1ccc(Cl)cc1, the viability increase was -1.28% (inactive).
For COc1ccc(N2C(=O)C(CC(=O)Nc3ccc(F)cc3)N(CCc3cccs3)C2=O)cc1 (centres undefined), the viability increase was 5.39% (active).
For COc1cc(C(=S)NC2CCCCC2)ccc1O, the viability increase was -2.71% (inactive).
For COc1ccc(OCC(O)CNC(=O)Nc2ccc(Cl)cc2)cc1 (centres undefined), the viability increase was 2.65% (inactive).
In the case of CCc1ccc(NC2Nc3cc(C)nn3S2)cc1 (centres undefined), the viability increase is reported as 1.66% (inactive).
In the case of Cc1cccc(OCc2ccc(C(=O)Nc3ccc(F)cc3)cc2)c1, the viability increase is reported as 4.9% (active).
With CC(O)c1nc2ccccc2n1Cc1ccc([N+](=O)[O-])cc1 (centres undefined) the viability increase was -1.44% (inactive).
For COc1ccc2c(c1)C(SCC(=O)NCc1ccccc1)CC(C)(C)O2 (centres undefined), the viability increase was -1.61% (inactive).
For COc1cccc(C2SCC(=O)N2c2cccc(C)c2)c1OC (centres undefined), the viability increase was -1.69% (inactive).
In the case of O=c1cc(CN2CCN(c3cccc(Cl)c3)CC2)c2cc3c(cc2o1)CCCC3, the viability increase is reported as 6.01% (active).
With COc1ccc(-n2ncc3c(N4CCCc5ccccc54)ncnc32)cc1 the viability increase was 10.8% (active).
With Cc1cc(C)c(NC(=S)N2CCCC2C(=O)O)c(C)c1 (centres undefined) the viability increase was 0.6% (inactive).
With COC(=O)N/N=C/c1ccc(-c2ccc(Cl)c(Cl)c2)o1 the viability increase was 9.18% (active).
For S=C(NCCc1ccccc1)NCc1ccccc1Cl, the viability increase was -1.54% (inactive).
For Cc1cc(C(=O)OCC(=O)c2c(N)n(C)c(=O)n(C)c2=O)c(C)o1, the viability increase was -2.26% (inactive).

— PubChem BioAssay AID799 (SRMLSC, 2007)
